This passage reports fold change and cell count results from PubChem BioAssay.

Where “and” joins values, the source holds several entries; their conditions need not be identical. Equal values may be shown once. Calls of active or inactive are those of the source.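 How the source made its calls: active means compounds whose cell count with miR-34 switched on is under 0.7 times the count with it off; inactive means the rest.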

A short description of the first experiment: sensitizers of A549 cells to miR-34 induction, primary screen, imaging, A549 dox-inducible miR-34, nuclei and caspase counts (AID 1347080). Further: test concentration not given here. The settings on record: A549 miR-34 inducible, Hoechst nuclei count, 48 h; stronger effect = lower value; cell number ratio, induced over uninduced.
Turning to `COc1cc(N)c(Cl)cc1C(=O)NC1CCN(CCCOc2ccc(F)cc2)CC1OC` (stereo unspecified), the fold change is 0.948 (inactive).
Regarding `O=C(OOC(=O)c1ccccc1)c1ccccc1`, the fold change was 0.948 (inactive).
Same read-out and setting: the result for `CCOCC(O)COc1ccc(NC(=O)CC[S+](C)C)cc1` (stereo unspecified) reads 0.867 (inactive) and 0.902 (inactive); that for `CC[C@@H](CO)NCCN[C@@H](CC)CO`, 0.901 (inactive); that for `Cc1ncc(CSSCc2cnc(C)c(O)c2CO)c(CO)c1O`, 0.95 (inactive).
The same measure, in the same setting: the result for `CC1=C(C/C=C(\C)CCC[C@H](C)CCC[C@H](C)CCCC(C)C)C(=O)c2ccccc2C1=O` reads 0.94 (inactive); that for `OCCc1ccccc1`, 0.881 (inactive).
Still for that read-out and setting: the result for `O=C1c2ccccc2C(=O)C1c1ccc(Br)cc1` reads 0.831 (inactive).
In the case of `CCOC(=O)c1ccc(O)cc1`, the fold change is 0.873 (inactive).
On the same count and under the same terms, then `CC(C)CCCC(C)N` (stereo unspecified), with 0.884 (inactive); and `NCCNCCNCCN`, with 0.908 (inactive).
The same measure, in the same setting: then `Nc1ncn([C@H]2C[C@H](O)[C@@H](CO)O2)c(=O)n1`, with 0.823 (inactive); and `CC(O)Cn1cnc2c1c(=O)n(C)c(=O)n2C` (stereo unspecified), with 0.894 (inactive); and `CC(=O)NCc1c(I)c(NC(C)=O)c(I)c(C(=O)O)c1I`, with 0.851 (inactive).
On the same count and under the same terms, then `O=S(=O)(O)CCCS(=O)(=O)O`, with 0.939 (inactive); and `CCN(CC)CCOc1ccc2c(c1)C(=O)c1cc(OCCN(CC)CC)ccc1-2`, with 0.841 (inactive); and `CCCCCCCCCCOc1cc2c(=O)c(C(=O)OCC)c[nH]c2cc1OCC`, with 0.938 (inactive).
For `NC(=O)c1cc[n+](CC2=C(C(=O)[O-])N3C(=O)[C@@H](NC(=O)Cc4cccs4)[C@H]3SC2)cc1`, the fold change was 0.969 (inactive).
Turning to `Cc1cc2nc3ccc(=[N+](C)C)cc-3sc2cc1N`, the fold change is 1.11 (inactive).
Consider `NC(=O)C1(N2CCCCC2)CCN(CCCC(=O)c2ccc(F)cc2)CC1`, for which the fold change is 0.938 (inactive).
Same read-out and setting: then `O=C(Nc1ccc(C(=O)O)c(O)c1)c1ccccc1`, with 0.856 (inactive); and `O=C1OC2(c3ccc(O)cc3Oc3cc(O)ccc32)c2ccccc21`, with 0.894 (inactive).
As to `COc1cc(C(=O)NCCCCCC(=O)O)cc(OC)c1OC`, the fold change is 0.815 (inactive).
Consider `OC1C(O)C(O)C(O)C(O)C1O` (stereo unspecified), for which the fold change is 0.895 (inactive).
The same measure, in the same setting: the result for `Nc1nc(Cl)nc2c1ncn2[C@@H]1O[C@H](CO)[C@@H](O)[C@@H]1F` reads 1.02 (inactive) and 0.96 (inactive); that for `CC(=O)OCC(=O)[C@@]1(O)CCC2C3CCC4=CC(=O)CC[C@]4(C)C3[C@@H](O)C[C@@]21C` (stereo partly specified), 0.742 (inactive).
Consider `NC(=O)CCCCC1CCSS1` (stereo unspecified), for which the fold change is 0.89 (inactive).

Still in this experiment, the particulars now being: A549 miR-34 inducible, Hoechst nuclei count, 48 h; measured here: relative caspase fold change +Dox/-Dox.
In the case of `COc1cc(N)c(Cl)cc1C(=O)NC1CCN(CCCOc2ccc(F)cc2)CC1OC` (stereo unspecified), the fold change turned out to be 1.94.
On the same count and under the same terms, the result for `O=C(OOC(=O)c1ccccc1)c1ccccc1` reads 3.94; that for `CCOCC(O)COc1ccc(NC(=O)CC[S+](C)C)cc1` (stereo unspecified), 0.938 and 2.11; that for `CC[C@@H](CO)NCCN[C@@H](CC)CO`, 1.1.
Still for that read-out and setting: the result for `Cc1ncc(CSSCc2cnc(C)c(O)c2CO)c(CO)c1O` reads 0.868.
Regarding `CC1=C(C/C=C(\C)CCC[C@H](C)CCC[C@H](C)CCCC(C)C)C(=O)c2ccccc2C1=O`, the fold change was 3.52.
Still for that read-out and setting: the result for `OCCc1ccccc1` reads 7.55; that for `O=C1c2ccccc2C(=O)C1c1ccc(Br)cc1`, 3.92; that for `CCOC(=O)c1ccc(O)cc1`, 1.39.
On the same count and under the same terms, then `CC(C)CCCC(C)N` (stereo unspecified), with 1.92; and `NCCNCCNCCN`, with 4.46.
Same read-out and setting: then `Nc1ncn([C@H]2C[C@H](O)[C@@H](CO)O2)c(=O)n1`, with 1.99; and `CC(O)Cn1cnc2c1c(=O)n(C)c(=O)n2C` (stereo unspecified), with 1.1.
With `CC(=O)NCc1c(I)c(NC(C)=O)c(I)c(C(=O)O)c1I`, the fold change stood at 1.88.
On the same count and under the same terms, then `O=S(=O)(O)CCCS(=O)(=O)O`, with 1.14; and `CCN(CC)CCOc1ccc2c(c1)C(=O)c1cc(OCCN(CC)CC)ccc1-2`, with 3.57.
Turning to `CCCCCCCCCCOc1cc2c(=O)c(C(=O)OCC)c[nH]c2cc1OCC`, the fold change was determined as 1.91.
Still for that read-out and setting: then `NC(=O)c1cc[n+](CC2=C(C(=O)[O-])N3C(=O)[C@@H](NC(=O)Cc4cccs4)[C@H]3SC2)cc1`, with 0.479; and `Cc1cc2nc3ccc(=[N+](C)C)cc-3sc2cc1N`, with 1.04.
Regarding `NC(=O)C1(N2CCCCC2)CCN(CCCC(=O)c2ccc(F)cc2)CC1`, the fold change came out at 0.733.
Same read-out and setting: the result for `O=C(Nc1ccc(C(=O)O)c(O)c1)c1ccccc1` reads 5.2; that for `O=C1OC2(c3ccc(O)cc3Oc3cc(O)ccc32)c2ccccc21`, 5.09; that for `COc1cc(C(=O)NCCCCCC(=O)O)cc(OC)c1OC`, 7.04.
Still for that read-out and setting: then `OC1C(O)C(O)C(O)C(O)C1O` (stereo unspecified), with 0.941.
Same read-out and setting: the result for `Nc1nc(Cl)nc2c1ncn2[C@@H]1O[C@H](CO)[C@@H](O)[C@@H]1F` reads 1.45 and 0.847.
For the compound `CC(=O)OCC(=O)[C@@]1(O)CCC2C3CCC4=CC(=O)CC[C@]4(C)C3[C@@H](O)C[C@@]21C` (stereo partly specified), the fold change was 1.6.
Take `NC(=O)CCCCC1CCSS1` (stereo unspecified): the fold change was 1.01.

The experiment is the same for the next values; noted with them: A549 miR-34 inducible, Hoechst nuclei count, 48 h; measured here: total cells with miR-34 induction; stronger effect = lower value.
Regarding `COc1cc(N)c(Cl)cc1C(=O)NC1CCN(CCCOc2ccc(F)cc2)CC1OC` (stereo unspecified), the cell count was found to be 8510.
On the same count and under the same terms, then `O=C(OOC(=O)c1ccccc1)c1ccccc1`, with 10800; and `CCOCC(O)COc1ccc(NC(=O)CC[S+](C)C)cc1` (stereo unspecified), with 8140 and 8470; and `CC[C@@H](CO)NCCN[C@@H](CC)CO`, with 11300.
For `Cc1ncc(CSSCc2cnc(C)c(O)c2CO)c(CO)c1O`, the cell count is 8920.
Still for that read-out and setting: then `CC1=C(C/C=C(\C)CCC[C@H](C)CCC[C@H](C)CCCC(C)C)C(=O)c2ccccc2C1=O`, with 11600.
The same measure, in the same setting: then `OCCc1ccccc1`, with 11500; and `O=C1c2ccccc2C(=O)C1c1ccc(Br)cc1`, with 10800; and `CCOC(=O)c1ccc(O)cc1`, with 10900.
As to `CC(C)CCCC(C)N` (stereo unspecified), the cell count was found to be 11300.
With `NCCNCCNCCN`, the cell count worked out at 11700.
Same read-out and setting: then `Nc1ncn([C@H]2C[C@H](O)[C@@H](CO)O2)c(=O)n1`, with 8200.
Still for that read-out and setting: then `CC(O)Cn1cnc2c1c(=O)n(C)c(=O)n2C` (stereo unspecified), with 7540.
With `CC(=O)NCc1c(I)c(NC(C)=O)c(I)c(C(=O)O)c1I`, the cell count worked out at 10700.
Still for that read-out and setting: then `O=S(=O)(O)CCCS(=O)(=O)O`, with 9300; and `CCN(CC)CCOc1ccc2c(c1)C(=O)c1cc(OCCN(CC)CC)ccc1-2`, with 9990; and `CCCCCCCCCCOc1cc2c(=O)c(C(=O)OCC)c[nH]c2cc1OCC`, with 11200.
Same read-out and setting: the result for `NC(=O)c1cc[n+](CC2=C(C(=O)[O-])N3C(=O)[C@@H](NC(=O)Cc4cccs4)[C@H]3SC2)cc1` reads 9810; that for `Cc1cc2nc3ccc(=[N+](C)C)cc-3sc2cc1N`, 2760; that for `NC(=O)C1(N2CCCCC2)CCN(CCCC(=O)c2ccc(F)cc2)CC1`, 8980.
Still for that read-out and setting: the result for `O=C(Nc1ccc(C(=O)O)c(O)c1)c1ccccc1` reads 11700; that for `O=C1OC2(c3ccc(O)cc3Oc3cc(O)ccc32)c2ccccc21`, 11200.
For `COc1cc(C(=O)NCCCCCC(=O)O)cc(OC)c1OC`, the cell count worked out at 11100.
For `OC1C(O)C(O)C(O)C(O)C1O` (stereo unspecified), the cell count was determined as 11600.
Still for that read-out and setting: then `Nc1nc(Cl)nc2c1ncn2[C@@H]1O[C@H](CO)[C@@H](O)[C@@H]1F`, with 3880 and 3040.
The same measure, in the same setting: the result for `CC(=O)OCC(=O)[C@@]1(O)CCC2C3CCC4=CC(=O)CC[C@]4(C)C3[C@@H](O)C[C@@]21C` (stereo partly specified) reads 6930; that for `NC(=O)CCCCC1CCSS1` (stereo unspecified), 8370.
